TDP1 block: inhibitors of human tyrosyl-DNA phosphodiesterase TDP1. 0.28% of 350,000 active. Potency, µM (doses to about 130 µM), most hits filed as inhibitors. recombinant TDP1, AlphaScreen DNA substrate cleavage; note: nearly all actives have a fitted effect of over 40% in size
Target sequence (Q9NUW8 whole entry, looked up): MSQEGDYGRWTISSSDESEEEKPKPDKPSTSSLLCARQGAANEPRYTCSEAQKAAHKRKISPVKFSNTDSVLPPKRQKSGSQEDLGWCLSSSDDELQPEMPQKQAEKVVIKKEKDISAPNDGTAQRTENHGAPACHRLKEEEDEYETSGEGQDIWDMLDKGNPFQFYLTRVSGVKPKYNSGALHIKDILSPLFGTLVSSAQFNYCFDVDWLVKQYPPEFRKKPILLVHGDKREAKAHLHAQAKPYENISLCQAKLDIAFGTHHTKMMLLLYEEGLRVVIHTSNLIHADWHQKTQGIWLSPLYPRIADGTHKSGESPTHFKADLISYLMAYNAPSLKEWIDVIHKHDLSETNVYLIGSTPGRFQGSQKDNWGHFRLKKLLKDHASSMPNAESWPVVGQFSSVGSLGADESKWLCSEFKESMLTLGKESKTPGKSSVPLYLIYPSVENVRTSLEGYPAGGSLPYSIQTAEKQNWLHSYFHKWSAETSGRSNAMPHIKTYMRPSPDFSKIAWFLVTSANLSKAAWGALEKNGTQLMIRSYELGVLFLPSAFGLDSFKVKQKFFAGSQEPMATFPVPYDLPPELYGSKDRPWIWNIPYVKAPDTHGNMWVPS
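Recombinant human Tdp1 (E. coli-expressed, 1 nM final) preincubated with compounds 15 min at room temperature, then 5'-biotin/3'-phosphotyrosine-FITC DNA substrate (15 nM final) added for 5 min. AlphaScreen beads (10 ug/ml final) added 10 min; cleavage lowers signal.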
Gal4-VP16 FLuc: inhibits Gal4-VP16 luciferase reporter, ROR gamma counter-screen; Drosophila S2 Gal4-VP16 UAS-luciferase, luminescence, 20 h; Potency, µM (highest dose often 53.6 µM), most hits filed as inhibitors; 3.5% of 310,000 active;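 note: Gal4-VP16 expression switched on by copper sulfate through the metallothionein promoter; nearly all actives have a fitted effect of over 50% in size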
RORg inh: ROR gamma (mouse) transcription inhibition. P51450. Potency, µM (series often up to 53.6 µM), actives largely listed as inhibitors. Drosophila S2 Gal4-RORgamma UAS-luciferase reporter, 20 h. 5.4% of 310,000 active. AID 2551; note: nearly all actives have a fitted effect of over 60% in size
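Compounds are pin-transferred onto Drosophila Schneider cells expressing a copper-inducible Gal4–ROR gamma transactivation domain fusion. After 1 hr, copper sulfate is added to 700 uM final; luciferase is read 20 hr later.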
DT40 TDP1 CPT: growth inhibition of DT40 Tdp1-/-;hTDP1 cells with camptothecin (screen for TDP1 inhibitors). chicken DT40 Tdp1-/-;hTDP1 cells + 20 nM CPT, ATP luminescence, 48 h. Potency, µM (titrated, usually from 46.2 µM), usual class: inhibitors. 12% of 420,000 active; note: nearly all actives have a fitted effect of over 55% in size
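Chicken DT40 Tdp1-/- cells stably complemented with human TDP1 were seeded at 400 cells/well in medium containing 20 nM camptothecin, exposed to pin-transferred compounds, and grown at 37 °C for at least 48 hr. Viability was read as ATP luminescence.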
DT40 TDP1 no CPT: qHTS for Inhibitors of human tyrosyl-DNA phosphodiesterase 1 (TDP1): qHTS in cells in absence of CPT | DT40 Tdp1-/- hTDP1 cells, no CPT, ATP luminescence, 48 h | Potency, µM (titrated, usually from 46.2 µM), actives largely listed as inhibitors | 15% of 420,000 active | AID 686978, 2013; note: nearly all actives have a fitted effect of over 55% in size
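Growth kinetics read by CellTiter-Glo luminescence after ≥48 hr at 37 °C. Cells: DT40 Tdp1-/- stably carrying human TDP1, 400 per well, compound exposure in the absence of CPT (DMSO vehicle).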
A number is an active result; ! = a repeat was not active; [ ] = dose if it differs, or a comment. A selection: hits, their analogues and other compounds. The true share with any hit is near 19%. Calls come from the whole dose curve; as a rule, active = well fitted curve in the direction sought with a large enough effect; inconclusive = small, poorly fitted or top-dose-only effect, or another doubt; inactive = no such curve, though single readings can be large; an effect the other way counts as inactive or inconclusive.

Cc1noc(C)c1COc1ccc(C(=O)NNC(=O)c2ccccc2O)cc1 was read as TDP1 block inactive[0.505 µM], DT40 TDP1 CPT inconclusive and DT40 TDP1 no CPT 16.4µM.
For Cc1cccc(C)c1NC(=O)C(C)n1c(-c2ccc(=O)[nH]c2)nc2ccccc21 (stereo not given) the results were DT40 TDP1 CPT inactive and DT40 TDP1 no CPT inactive.
For CC(C)=CCC/C(C)=C/CC/C(C)=C/CC/C(C)=C/CC1=C(C)C(=O)c2ccccc2C1=O the results were TDP1 block inactive, Gal4-VP16 FLuc inactive, RORg inh inactive, DT40 TDP1 CPT 27µM! and DT40 TDP1 no CPT 24µM.
Screening Cc1c(C(C)C)c(=O)n(-c2ccccc2)n1C returned TDP1 block inactive, Gal4-VP16 FLuc inactive, RORg inh inactive[10 µM], DT40 TDP1 CPT inactive and DT40 TDP1 no CPT inactive.
Cc1ccccc1-n1nnnc1SCC(N)=O was read as TDP1 block inactive, Gal4-VP16 FLuc inactive, RORg inh inactive, DT40 TDP1 CPT inactive and DT40 TDP1 no CPT inactive.
For O=C(NNc1nc2c(F)cc(F)cc2s1)c1ccccc1 the results were TDP1 block inactive, Gal4-VP16 FLuc inconclusive, RORg inh 5µM, DT40 TDP1 CPT inactive and DT40 TDP1 no CPT inactive.
CCOC(=O)c1c(N2C(=O)CC(Sc3ccccc3C(=O)O)C2=O)sc(C)c1C (stereo not given) was read as TDP1 block inactive, Gal4-VP16 FLuc inactive, RORg inh inactive, DT40 TDP1 CPT 23µM and DT40 TDP1 no CPT inconclusive.
For COc1ccc(COC(=O)c2ccc(N3CCCC3=O)cc2)cc1F the results were TDP1 block inactive, Gal4-VP16 FLuc inactive, RORg inh inactive, DT40 TDP1 CPT inactive and DT40 TDP1 no CPT inactive.
For CC(=O)c1ccc(S(=O)(=O)N2CCC(NC(=O)Nc3cccc(F)c3)CC2)cc1 the results were Gal4-VP16 FLuc inactive, RORg inh inactive, DT40 TDP1 CPT inconclusive and DT40 TDP1 no CPT inconclusive.
For Cc1ccc(N(NC(=O)C(O)(c2ccccc2)c2ccccc2)C(=O)CCl)cc1 the results were TDP1 block inactive, Gal4-VP16 FLuc 7.9µM, RORg inh 6.3µM, DT40 TDP1 CPT 4.1µM and DT40 TDP1 no CPT 5.2µM.
For O=C(Cn1c(=O)[nH]c2ccccc2c1=O)N1CCN(Cc2ccc3c(c2)OCO3)CC1 the results were TDP1 block inactive, Gal4-VP16 FLuc inactive, RORg inh inactive, DT40 TDP1 CPT inconclusive and DT40 TDP1 no CPT inconclusive.
`CCOC(=O)c1ccc(NC(=S)NN)cc1` gave TDP1 block inactive, Gal4-VP16 FLuc inconclusive, RORg inh 10µM, DT40 TDP1 CPT inactive and DT40 TDP1 no CPT inactive.
`COc1cccc(/C=N/N=C(\N)c2nonc2N)c1O` gave TDP1 block inactive, Gal4-VP16 FLuc 0.631µM, RORg inh 0.1µM, DT40 TDP1 CPT 0.0065µM and DT40 TDP1 no CPT 0.92µM.
COc1ccc(CC(=O)N2CCc3cc(OC)c(OC)cc3C2O)cc1OC (stereo not given) was read as Gal4-VP16 FLuc inactive, RORg inh inactive, DT40 TDP1 CPT inactive and DT40 TDP1 no CPT inactive.
Cc1cccc(C(=O)NC(=S)Nc2ccc3[nH]c(=O)[nH]c3c2)c1 was read as TDP1 block inactive, Gal4-VP16 FLuc inactive, RORg inh inactive, DT40 TDP1 CPT inactive and DT40 TDP1 no CPT inactive.
`CCOCCCNC(=O)C1CCN(S(=O)(=O)c2cc(Br)cc3c2N(C(=O)CC)CC3)CC1` gave TDP1 block inactive[0.0935 µM], Gal4-VP16 FLuc inactive, RORg inh inactive, DT40 TDP1 CPT inactive and DT40 TDP1 no CPT inactive.
For Cc1cc(C)c2nc(N(CCCN(C)C)C(=O)c3ccc(S(=O)(=O)N4CCCCCC4)cc3)sc2c1 the results were TDP1 block inactive, DT40 TDP1 CPT inconclusive and DT40 TDP1 no CPT inconclusive.
COc1cc(Cl)cc(/C=C/c2ccc3cccc(O)c3n2)c1OC was read as Gal4-VP16 FLuc inactive, RORg inh 5.01µM, DT40 TDP1 CPT inconclusive and DT40 TDP1 no CPT 23.1µM.
Screening CC(C)Oc1ccc(CNC(=O)c2ccc3nc(N4CCOCC4)sc3c2)cc1 returned Gal4-VP16 FLuc inconclusive, RORg inh inactive, DT40 TDP1 CPT inactive and DT40 TDP1 no CPT inactive.
For CCN(CC)C(=O)c1ccc(C(=O)c2c(C)cc(C)cc2C)cc1 the results were TDP1 block inactive, Gal4-VP16 FLuc inconclusive, RORg inh inactive, DT40 TDP1 CPT 18µM and DT40 TDP1 no CPT 21µM.
Screening Cc1cc(C(=O)Nc2cccc3ccccc23)oc1C returned DT40 TDP1 CPT inconclusive and DT40 TDP1 no CPT inactive.
Screening CC1CCc2[nH]c3ccc(C(=O)N(C)CC(=O)Nc4ccc(F)cc4)cc3c2C1 (stereo not given) returned TDP1 block inactive, Gal4-VP16 FLuc inactive, RORg inh inconclusive, DT40 TDP1 CPT inconclusive and DT40 TDP1 no CPT 10.3µM.
Cc1ccc(C)c(N2CCN(C3=C(c4ccccc4)C(=O)c4ccccc43)CC2)c1 was read as TDP1 block inactive, DT40 TDP1 CPT 7.3µM and DT40 TDP1 no CPT 16µM.
`O=[N+]([O-])c1cc(C(F)(F)F)cc([N+](=O)[O-])c1NCCCN1CCOCC1` gave TDP1 block inactive, Gal4-VP16 FLuc inactive, RORg inh inactive, DT40 TDP1 CPT inactive and DT40 TDP1 no CPT inconclusive.
`COc1cccc(C(=O)Nc2cccc(-c3nnc(-c4ccccc4)o3)c2)c1` gave DT40 TDP1 CPT inconclusive and DT40 TDP1 no CPT 18µM.
`COc1cccc(C(=O)Nc2cc([N+](=O)[O-])ccc2N2CCN(C)CC2)c1` gave TDP1 block inactive, Gal4-VP16 FLuc inactive, RORg inh inactive, DT40 TDP1 CPT inconclusive and DT40 TDP1 no CPT inactive.
`CCn1c(SCC(=O)NCc2ccco2)nc2ccccc2c1=O` gave TDP1 block inactive, Gal4-VP16 FLuc inactive, RORg inh inactive, DT40 TDP1 CPT inactive and DT40 TDP1 no CPT inactive.
`COc1ccc(N=C2NC(=O)/C(=C/c3ccc(O)c(OC)c3)S2)cc1` gave TDP1 block inactive, Gal4-VP16 FLuc inactive, RORg inh inactive[10 µM], DT40 TDP1 CPT inconclusive and DT40 TDP1 no CPT inconclusive.
O=C(Nc1ccccc1C(=O)NC1CCCCC1)c1ccccc1 was read as TDP1 block inactive, Gal4-VP16 FLuc inactive, RORg inh inactive, DT40 TDP1 CPT inconclusive and DT40 TDP1 no CPT inconclusive.
Screening CCC/C(C#Cc1ccc(N(C)C)cc1)=C1/c2ccccc2C(=O)N1c1ccccc1 returned TDP1 block inactive, DT40 TDP1 CPT 15µM and DT40 TDP1 no CPT 16µM.
`Cc1ccc(C)c(S(=O)(=O)Nc2ccc3scnc3c2)c1` gave TDP1 block inactive, Gal4-VP16 FLuc inconclusive, RORg inh inconclusive, DT40 TDP1 CPT 23µM and DT40 TDP1 no CPT 18µM.

Screens (PubChem)
